Our source for the growth values is PubChem BioAssay (NCI).

The panel holds about 83,000 compounds, 20% with a hit somewhere; the sample as a whole holds those more often.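 48-hour exposure, single concentration, 96-well plates; percent growth endpoint where 0 means no net growth. Active: below 10.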 Activity calls are given as the source filed them.

For this test, the system named is HL-60(TB) leukemia. The experiment in a line: NCI-60 one-dose screen, 48 h (100 = growth as untreated, 0 = no growth, -100 = all killed). As to conditions: 10 µM unless noted.
Regarding `CCOC(=O)C1=C(C)NC(C)=C(C(=O)OCC)C1(C)C`, the growth was 69.3% (inactive).
Then `Cc1ccc(C(SCC(N)C(=O)O)(c2ccccc2)c2ccc(C)cc2)cc1` (centres undefined), with -36% (active).
Then `CN(C)c1ccc(Nc2c3ccccc3nc3ccccc23)cc1`, with -2.21% (active).
The same measure for `COc1ccc(COC(=O)CC(C)C)cc1`: 99.7% (inactive); for `CC(C)c1ccccc1NC(=O)N1CCC(C(C)C)CC1`: 105% (inactive); for `O=C(CN1C(=O)c2ccccc2S1(=O)=O)Nc1nc(-c2cc3ccccc3oc2=O)cs1`: 101% (inactive).
Regarding `FC(F)(F)c1cccc(-c2cn3c(ccc4ccccc43)n2)c1`, the growth is 114% (inactive).
Then `N#Cc1c(-c2cccc(F)c2)cc(-c2cccnc2)[nH]c1=O`, with 98% (inactive); and `COc1ccc2c(c1)CC[C@@H]1[C@@H]2CC[C@]2(C)C3C(=CCC4C(=O)N(c5ccccc5)C(=O)C43)C[C@@H]12` (some centres undefined), with 81.6% (inactive).
In the case of `CC[C@]12C=CCN3CC[C@@]4(c5ccc(OC)cc5N(C)[C@H]4[C@@](O)(C(=O)OC)[C@@H]1OC(=O)CCC[P+](c1ccccc1)(c1ccccc1)c1ccccc1)[C@@H]32`, the growth is -53.1% (active).
On to `CCN1C(=O)N(CC)C2Nn3c(s/c(=C\c4ccc([N+](=O)[O-])cc4)c3=O)=NC21` (centres undefined), for which the growth was 87% (inactive).
Then `Nc1c(C(=O)Nc2ccccn2)sc2nc3c(cc12)CCCC3`, with 5.35% (active).
The same measure for `COC(=O)/C=C/C(=O)c1cc(C)cc(C)c1O`: 86.6% (inactive); for `O=C1c2ccccc2C(=O)c2c(N=Nc3sc(=O)[nH]c3S)cccc21`: 111% (inactive).
